Assay results reported in PubChem BioAssay AID624173 (National Center for Advancing Translational Sciences (NCATS), 2012).
About 490 (0.12%) of roughly 410,000 compounds were called active. Not shown: some 1% with an inconclusive outcome. Only a selection was taken, and actives are over-represented in it overall. Values without a mark were called inactive. The call rests on the fitted dose curve; in most records, active means well fitted inhibition curve with a large enough effect; inconclusive means small, poorly fitted or top-dose-only effect; inactive means flat fitted curve, though single readings scatter.

Biological target: pyruvate kinase (Trypanosoma brucei) (UniProt Q57TT1)
Assay: qHTS of Trypanosoma Brucei Inhibitors; further: nearly all actives have a fitted effect of over 50% in size
Conditions: TbPYK enzyme, Kinase-Glo Plus ATP luminescence, 45 min; series mostly up to 76.8 µM; activity, negative = inhibition: at the top concentration
Source text: Members of the Trypanosomatidae family of parasitic protozoans cause a spectrum of diseases throughout the tropical and subtropical world. Sleeping sickness, caused by two subspecies of Trypanosoma brucei, is endemic to areas of sub-Saharan Africa, while Chagas' disease, a manifestation of Trypanosoma cruzi infection, is prevalent throughout Central and South America. In addition, many species of Leishmania are responsible for a range of cutaneous and visceral diseases, causing ulcers, destructive lesions and kalaazar, a lethal infection of the viscera. These diseases cause severe public health and economic burdens on populations that are often already caught in a tragic cycle of poverty, poor nutrition and disease. Collectively, parasites of the trypanosomatid family infect 30 million people worldwide (~500 million live in endemic areas), and account for ~130K deaths annually. Existing treatments have developed little in the past 50 years, and suffer from toxicity, poor efficacy and resistance; the goal of this project is to develop lead drugs that will be suitable for entry into pre-clinical trials.
Glycolysis in axenically cultured T. cruzi, representing the intracellular pathogenic stage, is also essential for these parasites. {Engel, 1987} This project aims to discover and optimize selective inhibitors of the glycolytic enzyme pyruvate kinase (PYK) from Trypanosoma brucei, the parasite that causes sleeping sickness. […] Trypanosomatid PYKs show significant differences from their human counterparts including only 47-50% sequence identity and different allosteric and activation properties.{Callens, 1992} To this end, a qHTS was done against the MLSMR to discover inhibitors.
NIH Molecular Libraries Probe Production Network [MLPCN]
NIH Chemical Genomics Center [NCGC]
PI Name: Malcolm Walkinshaw, University of Edinburgh
2 uL of TbPYK/substrate buffer (columns 1-3, 5-48) are dispensed into Greiner white solid bottom 1536-well assay plates; column 4 receives only TEA buffer as 0x TbPYK controls. Compounds are then transferred via Kalypsys pin tool equipped with 1536-pin array (10 nL slotted pins, V&P Scientific, San Diego, CA). Following addition of compound, 2 uL of ADP (130 uM final concentration, all columns) is added to initiate the reaction. The plates are then incubated at room temperature for 45 minutes. Kinase-Glo Plus reagent is added (3 uL) and plates incubated for 10 minutes, before being transferred to a ViewLux high-throughput CCD imager (PerkinElmer) wherein single end-point measurements of luminescence are acquired using a clear filter. All reagents are diluted in an assay buffer consisting of 50 mM TEA (pH 7.2), 100 mM KCl, 10 mM MgCl2, 0.05% BSA and 0.01% Tween-20.
All screening operations will be performed on a fully integrated robotic system (Kalypsys, San Diego, CA) containing one RX-130 and two RX-90 anthropomorphic robotic arms (Staeubli, Duncan, SC). Library plates will be screened starting from the lowest and proceeding to the highest concentration. Vehicle-only plates, with DMSO being pin-transferred to columns 5-48, will be inserted uniformly at the beginning and the end of each library in order to monitor and record any shifts in the background, which can be affected by reagent dispensers or loss in enzyme activity over time. Screening data will be corrected, normalized, and concentration-effect relationships will be derived by using publicly-available curve fitting algorithms developed in-house (http://ncgc.nih.gov/pub/openhts).
On the % scale 0 is the no-effect control and ±100 the full control effect; potency means the concentration at half of the fitted maximal effect.

Question: How did the “activity, negative = inhibition” value turn out when N#Cc1cccc(-c2nc3cnc(N4CCNCC4)nc3n(C3CC3)c2=O)c1 was run?
Answer: -13.9%

Question: For CC(C)NC(=O)N1CC[C@@]2(CCCN(C(=O)c3cccc(F)c3)C2)C1, which “activity, negative = inhibition” value is on record?
Answer: 5.23%

Question: CS(=O)(=O)N1CCC2(CC1)CN(Cc1ccccc1)C2 was tested. Which “activity, negative = inhibition” value did it give?
Answer: -1.13%

Question: Cn1cccc1C(=O)N1CCC2(CC1)CN(c1cccc(-c3ccccc3)c1)C2 was tested. Which “activity, negative = inhibition” value did it give?
Answer: -3.39%

Question: How did the “activity, negative = inhibition” value turn out when O=C(c1csnn1)N1CCC2(CCN(Cc3nccs3)CC2)CC1 was run?
Answer: 0.484%

Question: With CC1(C)O[C@@H]2C[C@@H]3[C@H]4C[C@@H](F)C5=CC(=O)C=C[C@]5(C)[C@@]4(F)[C@@H](O)C[C@]3(C)[C@]2(C(=O)CO)O1 as the compound, how does the “activity, negative = inhibition” value read?
Answer: -3.24%

Question: With Oc1ccc(Cl)c2c1CCC2 as the compound, how does the “activity, negative = inhibition” value read?
Answer: -1.73%

Question: Which “activity, negative = inhibition” value does the source give for CCCCC(=O)OCC(=O)[C@H]1[C@H](C)C[C@@H]2[C@@H]3C[C@@H](F)C4=CC(=O)C=C[C@]4(C)[C@@]3(F)[C@@H](O)C[C@@]21C here?
Answer: -6.95%

Question: Which “activity, negative = inhibition” value does the source give for O=C(c1cnccn1)N1CCC2(CCCN(Cc3ccccc3)C2)CC1 here?
Answer: -4.69%

Question: Which “activity, negative = inhibition” value does the source give for CC(=O)N1CCC2(CC1)CCN(c1ccncc1)CC2 here?
Answer: -7.23%

Question: How did the “activity, negative = inhibition” value turn out when COc1cc(C[C@H](C)N)c(OC)cc1Br was run?
Answer: -1.96% [at 157 µM]

Question: Which “activity, negative = inhibition” value does the source give for CS(=O)(=O)N1CCC[C@@]2(CCN(c3ccncc3)C2)C1 here?
Answer: 0.396%

Question: CCOC(=O)c1c(NC(=O)CSc2cn(CCNC(=O)c3cccc(C(F)(F)F)c3)c3ccccc23)sc2c1CCC2 was tested. Which “activity, negative = inhibition” value did it give?
Answer: 0.688%

Question: For CC(C)(O/N=C(\C(=O)N[C@@H]1C(=O)N2C(C(=O)[O-])=C(C[n+]3ccccc3)CS[C@@H]12)c1csc(N)n1)C(=O)O, which “activity, negative = inhibition” value is on record?
Answer: -4.78% [at 33.2 µM]

Question: For CS(=O)(=O)N1CCC2(CCN(c3ccncc3)CC2)CC1, which “activity, negative = inhibition” value is on record?
Answer: -6.52%

Question: With CC[C@]1([C@H]2O[C@@H]([C@@H]3O[C@](O)(CO)[C@@H](C)C[C@H]3C)C[C@H]2C)CC[C@@H]([C@]2(C)CC[C@@]3(C[C@@H](O)[C@@H](C)[C@@H]([C@H](C)[C@H](OC)[C@H](C)C(=O)O)O3)O2)O1 as the compound, how does the “activity, negative = inhibition” value read?
Answer: -3.98%

Question: Which “activity, negative = inhibition” value does the source give for COc1ccnc(C[S@@](=O)[C@@H]2Nc3ccc(OC(F)F)cc3N2)c1OC here?
Answer: -17.7%

Question: With O=C(c1ccco1)N1CCC[C@@]2(CCN(Cc3nccs3)C2)C1 as the compound, how does the “activity, negative = inhibition” value read?
Answer: -6.32%

Question: For COc1ccc(-n2c(-c3ccc(OC)c(OC)c3)n[nH]c2=S)cc1, which Potency is on record?
Answer: 3.98 µM (active)

Question: CCOC(=O)Cc1cccc(-c2cc(CCCCCCc3ccc(O[C@H]4O[C@H](COC(C)=O)[C@@H](OC(C)=O)[C@H](OC(C)=O)[C@@H]4OC(C)=O)c(-c4cccc(CC(=O)OCC)c4)c3)ccc2O[C@H]2O[C@H](COC(C)=O)[C@@H](OC(C)=O)[C@H](OC(C)=O)[C@@H]2OC(C)=O)c1 was tested. Which “activity, negative = inhibition” value did it give?
Answer: 0.402%

Question: How did the “activity, negative = inhibition” value turn out when Cc1ccc(-c2ncc(Cl)cc2-c2ccc(S(C)(=O)=O)cc2)cn1 was run?
Answer: -10.3%

Question: COc1cc2c(cc1OC)[C@@H](Cc1cc(OC)c(OC)c(OC)c1)[N+](C)(CCCOC(=O)CC/C=C/CCC(=O)OCCC[N+]1(C)CCc3cc(OC)c(OC)cc3[C@H]1Cc1cc(OC)c(OC)c(OC)c1)CC2 (stereo partly drawn) was tested. Which “activity, negative = inhibition” value did it give?
Answer: 2.34%

Question: C=CCN1CCC23c4c5ccc(O)c4O[C@H]2C(=O)CC[C@@]3(O)C1C5 (stereo partly drawn) was tested. Which “activity, negative = inhibition” value did it give?
Answer: -1.68%

Question: With Cc1ccnc(-n2sc3ccccc3c2=O)n1 as the compound, how does the Potency read?
Answer: 20 µM (active)

Question: For NC(=O)C(=O)N/N=C/c1ccc([N+](=O)[O-])o1, which “activity, negative = inhibition” value is on record?
Answer: 0.18%

Question: For S=c1[nH]nc(-c2cc(-c3ccsc3)n[nH]2)n1-c1ccccc1, which Potency is on record?
Answer: 2.82 µM (active)

Question: For COc1cc([C@@H]2c3cc4c(cc3[C@@H](O[C@@H]3O[C@@H]5CO[C@@H](C)O[C@H]5[C@H](O)[C@H]3O)[C@H]3COC(=O)[C@H]23)OCO4)cc(OC)c1OP(=O)(O)O, which “activity, negative = inhibition” value is on record?
Answer: 4.69%

Question: For COc1ccc(-c2oc3cc(OC)ccc3c2C(=O)c2ccc(C#N)cc2)cc1, which “activity, negative = inhibition” value is on record?
Answer: 2%

Question: How did the “activity, negative = inhibition” value turn out when C[C@]12CC[C@@H]3c4ccc(O)cc4C[C@@H](CCCCCCCCCS(=O)CCCC(F)(F)C(F)(F)F)C3[C@@H]1CC[C@@H]2O (stereo partly drawn) was run?
Answer: -5.87%

Question: How did the “activity, negative = inhibition” value turn out when COc1cccc(Cn2c(=O)c(-c3cc(F)cc(F)c3)nc3cnc(OC)nc32)c1 was run?
Answer: -4.11%

Question: How did the Potency turn out when O=c1[nH]c2ccccc2n2c(-c3ccccc3)nnc12 was run?
Answer: 2.82 µM (active)

Question: How did the “activity, negative = inhibition” value turn out when COc1ccc(C(=O)N2CCC3(CCCN(C(c4ccccc4)c4ccccc4)C3)CC2)cc1 was run?
Answer: -16.4%

Question: With c1ccc(CN2CC[C@@]3(CCCNC3)C2)cc1 as the compound, how does the “activity, negative = inhibition” value read?
Answer: 1.4%

Question: For COc1ccc(-c2nc3cnc(OC)nc3n(Cc3ccc(F)cc3)c2=O)cc1, which “activity, negative = inhibition” value is on record?
Answer: -5.21%

Question: How did the “activity, negative = inhibition” value turn out when O=C(c1ccco1)N1CCC2(CC1)CN(c1ncccn1)C2 was run?
Answer: 6.02%

Question: With CC(C)NC(=O)N1CC[C@@]2(CCCN(C(=O)c3cccn3C)C2)C1 as the compound, how does the “activity, negative = inhibition” value read?
Answer: 6.56%

Question: How did the “activity, negative = inhibition” value turn out when CC(C)Cn1c(=O)c2ccccc2n2c(-c3cccc(Cl)c3)nnc12 was run?
Answer: -6.77%

Question: C/C=C1\C2C=C(C)CC1(N)c1ccc(=O)[nH]c1C2 (stereo not drawn) was tested. Which “activity, negative = inhibition” value did it give?
Answer: -2.6%

Question: O=S(O)CNc1ccc(S(=O)(=O)c2ccc(NCS(=O)O)cc2)cc1 was tested. Which “activity, negative = inhibition” value did it give?
Answer: 9.07%

Question: O=C(Nc1cccc(F)c1)N1CC[C@@]2(CCCN(C(=O)Oc3ccccc3)C2)C1 was tested. Which “activity, negative = inhibition” value did it give?
Answer: -0.503%

Question: Which “activity, negative = inhibition” value does the source give for COCCn1c(=O)c(CCc2ccccc2)nc2cnc(N3CCNCC3)nc21 here?
Answer: -7.17%

Question: For CCCc1c2oc(C(=O)O)cc(=O)c2cc2c(=O)cc(C(=O)O)n(CC)c12, which “activity, negative = inhibition” value is on record?
Answer: -3.87%

Question: Which “activity, negative = inhibition” value does the source give for O=C1c2c(O)cccc2[C@@H]([C@@H]2O[C@H](CO)[C@@H](O)[C@H](O)[C@H]2O)c2cc(CO)cc(O)c21 here?
Answer: -15.8%
